# Active and inactive are the calls of the source.
# What was measured:
# [1] = compounds binding Alexa647 anti-His antibody – biochemical, small-molecule microarray, 635 nm fluorescence, artefact control for SMM control protein annotation, primary screen (AID 1128); conditions: higher = more signal;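 also: score merges feature fluorescence with signal-to-noise for each printed compound spot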
# [2] = tested on: Human papillomavirus type 1a E7 protein (residues 1-88); experiment: HPV1a E7 small-molecule binders, primary screen, biochemical, small-molecule microarray, residues 1-88, 635 nm (AID 1129); conditions: small-molecule microarray binding, fluorescence 635 nm; higher = more signal
# [3] = target: Focal adhesion kinase 1 (Homo sapiens) (UniProt Q05397); experiment: PTK2 protein binding on printed compound slides – biochemical, small-molecule microarray, 635/667 nm fluorescence, BSA, DTT, primary screen (AID 1130); conditions: 635 nm fluorescence, higher = more signal;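 also: composite of spot emission at 667 nm and signal to noise over triplicate slides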
# [4] = tested on: Fibrinogen (Alexa647-labelled); experiment: Alexa647-fibrinogen binding to printed small molecules – biochemical, small-molecule microarray, 635/667 nm fluorescence, artefact control for SMM control-protein annotation, profiling panel (AID 1131); conditions: fibrinogen-A647 binding fluorescence, higher = more signal;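 also: z-score merges 667 nm fluorescence with per-spot signal-to-noise over triplicate slides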
# [5] = target: Follistatin (Homo sapiens) (UniProt P19883); experiment: FST protein binding to printed compounds – biochemical, small-molecule microarray, 635/667 nm fluorescence, primary screen (AID 1132); conditions: 635 nm fluorescence, higher = more signal
# [6] = target: Fibroblast growth factor 2 (Homo sapiens) (UniProt P09038); experiment: basic fibroblast growth factor binding to printed compounds – biochemical, small-molecule microarray, 635/667 nm fluorescence, primary screen (AID 1133); conditions: FGF2, fluorescence 635/667, higher = more signal
# [7] = JC-1 mitochondrial potential readout, lung cancer cells – cell-based, A549, JC-1 fluorescence, basal, 24 h, 100 nL, profiling panel (AID 1138); conditions: higher = more signal;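 also: A549 lung adenocarcinoma cells under basal conditions with no added stimulus; test concentration not given here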
# [8] = tested on: Lefty1; experiment: Lefty1 protein binding to printed compounds – biochemical, small-molecule microarray, 635/667 nm fluorescence, primary screen (AID 1139); conditions: fluorescence 635/667, higher = more signal
# [9] = tested on: wheat germ agglutinin (Triticum aestivum), Alexa647-labelled; experiment: Alexa647-WGA lectin binding to printed small molecules – biochemical, small-molecule microarray, 635/667 nm fluorescence, artefact control for SMM control-protein annotation, profiling panel (AID 1140); conditions: WGA-A647 binding, 635 nm fluorescence, higher = more signal;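 also: score merges 667 nm feature emission with signal to noise over triplicate slides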
# [10] = target: Luciferin 4-monooxygenase (Photinus pyralis) (UniProt P08659); experiment: inhibition of purified Photinus pyralis luciferase – biochemical, luminescence, purified enzyme, 2006 set, primary screen (AID 1141); conditions: purified firefly luciferase, SteadyGlo luminescence, 30 min; higher = more signal, called active from +8 up or from −8 down;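 also: cell-free assay with purified firefly luciferase at 100 ng per well in PBS; test concentration not given here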
# Sequence of Luciferin 4-monooxygenase (Photinus pyralis) (P08659 whole entry, looked up): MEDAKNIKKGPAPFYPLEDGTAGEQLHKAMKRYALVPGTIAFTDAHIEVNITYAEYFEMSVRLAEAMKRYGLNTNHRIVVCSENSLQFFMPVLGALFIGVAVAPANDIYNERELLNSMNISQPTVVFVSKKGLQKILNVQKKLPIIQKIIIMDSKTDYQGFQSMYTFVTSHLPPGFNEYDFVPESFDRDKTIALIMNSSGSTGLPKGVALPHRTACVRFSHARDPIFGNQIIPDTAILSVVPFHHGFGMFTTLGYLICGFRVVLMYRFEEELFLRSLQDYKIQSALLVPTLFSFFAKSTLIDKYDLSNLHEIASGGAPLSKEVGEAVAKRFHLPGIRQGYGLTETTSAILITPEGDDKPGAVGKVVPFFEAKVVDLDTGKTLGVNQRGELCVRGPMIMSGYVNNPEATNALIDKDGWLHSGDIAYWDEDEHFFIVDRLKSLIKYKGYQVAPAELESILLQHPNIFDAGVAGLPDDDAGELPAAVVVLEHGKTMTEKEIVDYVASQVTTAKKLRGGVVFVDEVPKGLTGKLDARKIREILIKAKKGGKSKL
# Sequence of Follistatin (Homo sapiens) (P19883 whole entry, looked up): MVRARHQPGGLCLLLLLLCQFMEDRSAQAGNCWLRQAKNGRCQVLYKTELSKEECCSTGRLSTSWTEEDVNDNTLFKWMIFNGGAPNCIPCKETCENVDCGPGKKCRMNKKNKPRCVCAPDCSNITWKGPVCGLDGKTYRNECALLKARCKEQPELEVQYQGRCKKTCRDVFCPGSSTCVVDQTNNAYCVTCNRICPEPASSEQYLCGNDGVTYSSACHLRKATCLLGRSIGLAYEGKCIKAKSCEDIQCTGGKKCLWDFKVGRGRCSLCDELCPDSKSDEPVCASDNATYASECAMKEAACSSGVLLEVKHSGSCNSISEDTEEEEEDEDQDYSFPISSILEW
# Sequence of Fibroblast growth factor 2 (Homo sapiens) (P09038 whole entry, looked up): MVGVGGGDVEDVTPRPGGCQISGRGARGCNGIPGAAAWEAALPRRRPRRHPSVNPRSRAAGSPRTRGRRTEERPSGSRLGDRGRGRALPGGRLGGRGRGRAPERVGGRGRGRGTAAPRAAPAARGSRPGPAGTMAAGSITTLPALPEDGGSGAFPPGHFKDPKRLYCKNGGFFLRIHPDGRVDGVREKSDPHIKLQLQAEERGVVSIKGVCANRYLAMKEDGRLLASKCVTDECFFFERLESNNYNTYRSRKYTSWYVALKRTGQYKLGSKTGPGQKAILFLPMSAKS
# Sequence of Focal adhesion kinase 1 (Homo sapiens) (Q05397 whole entry, looked up): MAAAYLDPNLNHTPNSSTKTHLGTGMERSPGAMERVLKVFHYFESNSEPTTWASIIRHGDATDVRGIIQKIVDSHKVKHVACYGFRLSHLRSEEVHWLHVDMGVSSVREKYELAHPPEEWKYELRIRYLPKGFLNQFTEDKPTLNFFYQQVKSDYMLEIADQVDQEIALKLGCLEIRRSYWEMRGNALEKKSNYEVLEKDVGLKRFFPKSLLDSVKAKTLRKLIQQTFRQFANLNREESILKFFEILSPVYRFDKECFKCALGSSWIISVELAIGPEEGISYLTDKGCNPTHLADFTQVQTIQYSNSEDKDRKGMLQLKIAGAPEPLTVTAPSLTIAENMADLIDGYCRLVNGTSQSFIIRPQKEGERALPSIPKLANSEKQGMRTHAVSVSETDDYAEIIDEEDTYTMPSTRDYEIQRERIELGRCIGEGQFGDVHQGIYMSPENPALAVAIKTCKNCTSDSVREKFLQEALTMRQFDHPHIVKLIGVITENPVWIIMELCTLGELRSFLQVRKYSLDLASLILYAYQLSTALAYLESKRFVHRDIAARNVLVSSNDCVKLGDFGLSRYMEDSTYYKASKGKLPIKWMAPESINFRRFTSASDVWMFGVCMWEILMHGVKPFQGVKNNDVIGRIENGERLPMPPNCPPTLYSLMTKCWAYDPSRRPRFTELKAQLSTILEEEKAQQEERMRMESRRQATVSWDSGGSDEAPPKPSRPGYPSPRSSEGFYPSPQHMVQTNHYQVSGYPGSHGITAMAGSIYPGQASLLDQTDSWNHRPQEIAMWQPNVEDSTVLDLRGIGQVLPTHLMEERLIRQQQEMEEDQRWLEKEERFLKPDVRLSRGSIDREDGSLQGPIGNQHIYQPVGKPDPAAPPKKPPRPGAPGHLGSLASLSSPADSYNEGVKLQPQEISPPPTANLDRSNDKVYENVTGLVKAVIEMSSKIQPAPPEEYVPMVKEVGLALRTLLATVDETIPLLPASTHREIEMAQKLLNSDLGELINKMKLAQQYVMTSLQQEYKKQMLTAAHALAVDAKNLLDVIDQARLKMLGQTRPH
SMILES,composite z-score [1],composite z-score [2],composite z-score [3],composite z-score [4],composite z-score [5],composite z-score [6],z-score [7],composite z-score [8],composite z-score [9],z-score [10]
COC(=O)[C@@]1(Cc2ccc(F)cc2)[C@H]2c3cc(C(=O)N4CCCC4)n(C[C@H](O)CO)c3C[C@H]2CN1C(=O)c1ccccc1,1.09,1.09,-0.0554,1.01,-0.266,-0.157,0.226,-0.472,0.883,2.19 (inactive)
CCCCCCc1nc(Cc2cc(OC)c(OC)c(OC)c2)c(C)c2c1[Si](C(C)C)(C(C)C)OC2,0.0303,0.127,-0.38,-0.24,0.281,0.444,0.374,0.267,0.108,-0.123 (inactive)
CN1C(=O)C2C=CC(C(O)c3ccc(I)cc3)N(N(c3ccccc3)c3ccccc3)C2C1=O (stereo not given),-0.456,-0.0563,-0.164,0.25,0.524,-0.394,1.74,-0.432,0.536,0.899 (inactive)
O=C1O[C@H](c2ccccc2)[C@H](c2ccccc2)N2[C@H]1[C@@H](C(=O)O)[C@]1(C(=O)Nc3ccccc31)[C@H]2c1ccc(OCCO)cc1,1.26,0.823,-0.0003,0.438,0.496,0.293,0.209,-0.193,0.677,-1.01 (inactive)
O=C1NC(=O)C2C1C=CC(C(O)C(O)CO)N2Nc1ccccn1 (stereo not given),0.37,0.434,-0.201,0.485,0.176,-0.0885,0.767,0.0364,0.333,-1.41 (inactive)
CCOC(=O)C1=CCC(c2cccn2C(=O)OC(C)(C)C)N(S(=O)(=O)c2ccc(C)cc2)C1 (stereo not given),1.86,1.21,0.42,0.827,1.13,0.433,1.22,0.498,1.2,-0.997 (inactive)
COC(=O)C(CC#Cc1ccc2c(c1)[C@]1(C(=O)N2)[C@H](C(N)=O)[C@H]2C(=O)O[C@H](c3ccccc3)[C@H](c3ccccc3)N2[C@@H]1c1ccccc1OCCO)C(=O)OC,1.25,1.22,0.474,0.591,0.917,0.535,-1.05,0.607,0.775,-0.638 (inactive)
NCCCCCCNC(=O)[C@@H]1C[C@@H]2C(=O)NCC(=O)N2[C@@H]1c1cccc(OCCO)c1,-0.207,1.23,1.36,0.416,1.46,1.6,1.21,1.52,0.917,-1.66 (inactive)
COc1ccc(C(=O)Nc2ccc(CN3C(=O)[C@@]4(O[C@@H](CC(=O)N(CCO)Cc5ccccc5)[C@H]([Si](C)(C)c5ccc(OC)cc5)[C@H]4C)c4ccccc43)cc2)cc1,0.757,0.066,0.385,0.0715,0.35,0.936,-0.266,1.11,1.1,0.594 (inactive)
CCOC(=O)C[C@H]1[C@H](OC(=O)Cc2ccc3c(c2)OCO3)[C@@H](NC(=O)CC(C)C)c2cc(OCCCO)ccc2N1C(=O)c1ccc2ccccc2n1,0.212,0.832,0.325,0.973,1.32,1.28,-0.944,0.424,0.249,0.739 (inactive)
C=C[C@H](C)[C@@H](OC(=O)Nc1ccc(SC)cc1)c1ccc(OCCO)cc1,2.21,1.14,0.461,-1.15,0.629,0.2,-1.8,0.265,0.827,-7.41 (inactive)
CCCCN1CC=CC23O[C@@H]4/C=C\CCC(C)OC(=O)C4[C@H]2C(=O)N(CCO)[C@@H]3C1=O (stereo not given in full),3.24,-0.424,0.548,-1.18,-0.531,-1.49,-0.145,0.0422,-0.169,1.1 (inactive)
COC(=O)[C@]1(Cc2ccccc2CN=[N+]=[N-])N=C(c2ccc(OCCCO)cc2)O[C@@H]1c1ccccc1N=[N+]=[N-],1.29,0.833,0.499,-0.0222,1.15,0.802,-0.453,-0.251,0.425,-3.31 (inactive)
CC(=O)NCCCC[C@@H]1NC(=O)[C@H]2C[C@@H](C(=O)O)[C@@H](c3cccc(OCCO)c3)N2C1=O,0.246,1.21,0.398,0.984,1.29,1.12,-0.253,1.13,0.946,0.102 (inactive)
CC1C2C(CCCO)=CC(C3C(=O)N(C(N)=O)C(=O)C23)N1Cc1cccc(OC(F)(F)F)c1 (stereo not given),0.632,1.11,0.314,0.646,0.0794,0.438,-0.341,0.216,0.576,-0.0224 (inactive)

# Reference: PubChem BioAssay
